Source: PubChem (National Center for Advancing Translational Sciences (NCATS))
HCV inh: HCV inhibition; Huh7.5.1 HCVcc-Cre infection, luciferase reporter, 44 h; Potency, µM (series often up to 41.8 µM), hits mostly inhibitors; 3.4% of 340,000 active; AID 651820
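1,000 cells/well; 4 h culture; + compound; + HCVcc-Cre (~0.5 moi); 44 h; luciferase substrate, RT 15 min; read 15 sec.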
NS1 inh: influenza NS1 inhibition. Potency, µM (series often up to 46.1 µM). 0.4% of 270,000 active. AID 2326; calls by dose curve; further: actives are rising curves; nearly all actives have a fitted effect of over 50% in size
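OD600 was taken as the measure of yeast growth restored by compound in an NS1-expressing S. cerevisiae strain. Cells had been washed out of glucose medium and diluted 1:100 into galactose -URA medium, pH 6.0.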
Pf growth 96h: P. falciparum growth inhibition at 96 hour, primary screen for plastid delayed-death inhibitors | P. falciparum luciferase reporter growth, 96 h | Potency, µM (doses to about 28.7 µM), usual class: inhibitors | 6.9% of 320,000 active
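Readout is luminescence from an integrated firefly luciferase in P. falciparum. Red cells, 2% hematocrit and 0.05% parasitemia final, were cultured with compound through two parasite generations (96 hours) at 37 C, 5% CO2.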
Pf growth 48h: P. falciparum growth inhibition at 48 hours (one generation). Potency, µM (doses to about 28.7 µM), actives largely listed as inhibitors. P. falciparum luciferase growth in erythrocytes, 48 h. 5.9% of 310,000 active
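Firefly luciferase activity from engineered P. falciparum reports growth; inhibitors lower the luminescent signal. Cultures contained 2% hematocrit erythrocytes at 0.1% final parasitemia.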
VACV Venus inh: inhibitors of vaccinia virus (Venus reporter). Vaccinia virus Venus reporter expression, fluorescence. 0.46% of 330,000 active. Potency, µM (top dose mostly 36.5 µM), actives largely listed as inhibitors; calls by dose curve; tested in A549 cells; further: nearly all actives have a fitted effect of over 30% in size
VACV mCherry inh: inhibitors of vaccinia virus infection (mCherry reporter signal). 0.63% of 310,000 active. Vaccinia virus mCherry reporter infection, fluorescence. Potency, µM (series often up to 36.5 µM), actives largely listed as inhibitors; calls by dose curve; tested in A549 cells; further: nearly all actives have a fitted effect of over 35% in size
A number is an active result; 0 = inactive; ? = inconclusive; - = no result given; [ ] = remark or other dose. Shown are actives, neighbours in structure and some others; about 11% of the full set was active somewhere. Unless noted, the call rests on the fitted dose curve; in most records, active means well fitted inhibition curve with a large enough effect; inconclusive means small, poorly fitted or top-dose-only effect, or another doubt; inactive means no such curve, though single readings can be large or run the other way.

SMILES	HCV inh	NS1 inh	Pf growth 96h	Pf growth 48h	VACV Venus inh	VACV mCherry inh
Cc1ccc(N=c2oc3cc(O)ccc3cc2C(N)=O)cc1	11µM	0	0	0	?	?
C#CCOCCOCCOCCNc1nc(N2CCOCC2)nc(N2CCN(C(=O)[C@H]([C@@H](C)CC)n3cc([C@@H](N)Cc4ccc(O)cc4)nn3)CC2)n1	0	0	?	1.5µM	0	0
COc1ccc(NC(=O)COC(=O)CCSc2ccccc2)cc1	0	-	-	-	0	0
O=C(NC(=S)Nc1ccc(Br)c(Cl)c1)C1CC1	10µM	0	?	0	-	-
O=C(N[C@H]1C/C=C\C[C@@H](CC(=O)N(CCO)Cc2ccccc2)C(=O)NC[C@H](c2ccccc2)OC1=O)OCC1c2ccccc2-c2ccccc21	?	-	-	-	?	10µM
C=C(C)CSc1cc(C)c(C#N)c2nc3ccccc3n12	11.2µM	0	?	?	0	0
CC(=O)c1ccc(NC(=O)COC(=O)c2ccccc2N=Nc2ccc(N(C)C)cc2)cc1	0	0	?	?	0	?
CC(C)CN(C(=O)CN1CCN(c2ccccc2O)CC1)c1c(N)n(CC(C)C)c(=O)[nH]c1=O	0	0	0	0	0	0
CCC(C)NC(=O)C(Sc1ccccc1)c1ccccc1 (stereo not given)	0	0	?	?	0	0
COc1ccc(CCNS(=O)(=O)c2ccc3c(c2)NC(=O)CCS3)cc1OC	0	0	?	?	0	0
S=C(NCCc1ccc(Cl)cc1)Nc1ccc(Cl)cc1Cl	?	0	0	?	?	0
Cc1nc(SCC(=O)NCC(F)(F)F)c2c(-c3cccs3)csc2n1	?	0	?	0	-	-
O=C(c1cnn(-c2cccc(F)c2)c1)c1ccccc1O	0	0	0	0	0	0
O=C(OCC(=O)N1CCN(C(=O)c2ccco2)CC1)c1cn(-c2ccccc2)nc1-c1ccccc1	2.82µM	0	0	?	?	-
CCc1noc(C)c1C(=O)Nc1nc(-c2ccc(OC)cc2)cs1	?	-	?	0	0	0
CCCCCCCCCCOC(=O)Cn1c(COc2ccccc2)[n+](C)c2ccccc21	?	0	?	?	11µM	?
Cc1ccc2cc3cc(C(=O)N4CCCCC4C)oc3nc2c1 (stereo not given)	?	0	0	9.3µM	0	?
O=C(CC1C(=O)NCCN1Cc1ccc(-c2ccccc2)cc1)NCCOc1cccnc1 (stereo not given)	0	0	0	0	-	-
CCCCn1c(N)c(N(CC(C)C)C(=O)c2ccc(S(=O)(=O)N(CC)c3ccccc3)cc2)c(=O)[nH]c1=O	0	-	?	11.7µM	0	0
Cc1ccc(N2CCN(C(=O)c3ccccc3NC(=O)c3ccccc3C(=O)O)CC2)cc1	0	0	0	0	0	0
